The nature of assay [1]: optical density shifts of acrAB sulA E. coli – strain DRC41, OD650, 48 h, E. coli filamentation inducer project, primary screen (AID 1152).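 Also: E. coli MC1000 strain DRC41 lacking acrAB efflux pump and sulA.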 Conditions: higher = more signal, called active from +8 up or from −8 down.
The nature of assay [2]: probe aLefty1 binding on compound microarray – biochemical, small-molecule microarray, 635/667 nm fluorescence, primary screen (AID 1153).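 Also: score merges spot fluorescence with signal-to-noise ratio from the scanned slide images.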 Conditions: higher = more signal.
Assay [3] is described as follows: plasmodial surface anion channel blockers, osmotic lysis – cell-based, P. falciparum Indochina, OD700, 1 h, primary screen (AID 1154). Conditions: P. falciparum Indochina infected RBC osmotic lysis, higher = more signal, called active from +8 up or from −8 down.
Assay [4] is described as follows: plasmodial surface anion channel blockers, osmotic lysis – cell-based, P. falciparum Indochina, OD700, 2 h, primary screen (AID 1155).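 Also: lysis reports solute entry through the parasite surface anion channel PSAC.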 Particulars: P. falciparum Indochina infected erythrocytes, higher = more signal, called active from +8 up or from −8 down.
Assay [5] can be described thus: changes in parasitized red cell lysis, either direction – P. falciparum Indochina, OD700, 3 h, PSAC antagonist project, primary screen (AID 1156). Particulars: P. falciparum-infected erythrocytes, osmotic lysis, higher = more signal, called active from +8 up or from −8 down.
Assay [6] is described as follows: plasmodial surface anion channel blockers, osmotic lysis – cell-based, P. falciparum Indochina, OD700, 18 h, primary screen (AID 1157). Conditions: P. falciparum Indochina infected erythrocytes, osmotic lysis OD700, 18 h; higher = more signal, called active from +8 up or from −8 down.
The nature of assay [7]: S6 kinase pathway phospho-S6 level changes – cell-based, A549, cytoblot, luminescence, serum-stimulated, primary screen (AID 1158).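 Also: serum-stimulated A549 lung adenocarcinoma cells; signal is phosphorylated S6 detected by cytoblot immunostaining with HRP secondary.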 Particulars: 5 h, higher = more signal.
Assay [8] addresses NADPH oxidase 2 (Homo sapiens) (UniProt P04839). Kind of assay: compounds shifting NOX2 Amplex Red fluorescence – cell-based, HEK293-NOX2, PMA-stimulated, NOX inhibitor project, primary screen (AID 1159). Also: test concentration not given here. Particulars: 45 min, higher = more signal, called active from +8 up or from −8 down.
Assay [9] addresses NADPH oxidase 4 (Homo sapiens) (UniProt Q9NPH5). Kind of assay: compounds shifting NOX4 Amplex Red fluorescence – cell-based, HEK293-NOX4, tetracycline-induced, NOX inhibitor project, primary screen (AID 1160). Conditions: HEK293-NOX4, Amplex Red H2O2 fluorescence, 45 min; higher = more signal, called active from +8 up or from −8 down.
For assay [10], the target named is NADPH oxidase 5 (Homo sapiens) (UniProt Q96PH1). Description: compounds shifting NOX5 Amplex Red fluorescence – cell-based, HEK293-NOX5, NOX inhibitor project, primary screen (AID 1161). Conditions: HEK293-NOX5, ionomycin, 45 min, higher = more signal.
NADPH oxidase 5 (Homo sapiens), sequence (Q96PH1 whole entry, looked up): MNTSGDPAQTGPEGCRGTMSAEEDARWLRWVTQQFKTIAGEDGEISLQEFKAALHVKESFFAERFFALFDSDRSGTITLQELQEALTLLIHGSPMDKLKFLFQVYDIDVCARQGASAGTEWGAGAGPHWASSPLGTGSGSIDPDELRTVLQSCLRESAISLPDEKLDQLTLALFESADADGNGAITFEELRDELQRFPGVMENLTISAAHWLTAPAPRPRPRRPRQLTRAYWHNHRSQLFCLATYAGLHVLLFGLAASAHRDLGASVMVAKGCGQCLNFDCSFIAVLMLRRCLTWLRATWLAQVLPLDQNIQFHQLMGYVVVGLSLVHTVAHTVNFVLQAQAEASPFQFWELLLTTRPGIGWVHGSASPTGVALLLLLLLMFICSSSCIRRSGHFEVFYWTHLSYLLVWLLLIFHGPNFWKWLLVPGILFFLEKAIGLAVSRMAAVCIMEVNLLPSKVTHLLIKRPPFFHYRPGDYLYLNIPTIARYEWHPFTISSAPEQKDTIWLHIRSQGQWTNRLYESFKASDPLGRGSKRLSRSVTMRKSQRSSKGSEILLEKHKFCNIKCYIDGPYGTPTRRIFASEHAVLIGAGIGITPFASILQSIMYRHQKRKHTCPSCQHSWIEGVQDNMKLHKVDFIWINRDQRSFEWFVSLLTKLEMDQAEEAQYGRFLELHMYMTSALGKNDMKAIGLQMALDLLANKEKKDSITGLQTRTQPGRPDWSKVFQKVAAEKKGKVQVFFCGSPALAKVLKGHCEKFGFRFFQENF
A short description of assay [11]: compound effects on lung adenocarcinoma cell viability – A549, calcein-AM fluorescence, 48 h, basal, profiling panel (AID 1162). Also: test concentration not given here. Particulars: higher = more signal.
Assay [12] is described as follows: compound effects on differentiated 3T3-L1 adipocyte viability – cell-based, 3T3-L1 adipocytes, calcein-AM fluorescence, 48 h, basal, profiling panel (AID 1163). Also: test concentration not given here. Conditions: 3T3-L1 adipocytes viability, higher = more signal.
Assay [13] is described as follows: compound effects on hepatocellular carcinoma cell viability – HepG2, calcein-AM fluorescence, 48 h, basal, profiling panel (AID 1164). Also: test concentration not given here. Conditions: higher = more signal.
The nature of assay [14]: compound effects on multiple myeloma cell viability – MM1S, calcein-AM fluorescence, 48 h, basal, profiling panel (AID 1165). Also: test concentration not given here. Conditions: higher = more signal.
The nature of assay [15]: calcein-AM signal in unstimulated myeloma cells – cell-based, calcein-AM fluorescence, 48 h, PK04 Diversity Set, profiling panel (AID 1166).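 Also: cells grown under basal conditions without added stimulus; test concentration not given here.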 Conditions: RPMI8226 myeloma viability, higher = more signal.
Assay [16] in a line: JC-1 mitochondrial signal, unstimulated HepG2 cells – cell-based, JC-1 fluorescence, 24 h, 100 nL compound, profiling panel (AID 1167). Also: test concentration not given here. Particulars: HepG2 mitochondrial potential, higher = more signal.
Assay [17] in a line: JC-1 mitochondrial signal, unstimulated adipocytes – cell-based, JC-1 fluorescence, 3T3-L1 adipocytes, 24 h, 100 nL compound, profiling panel (AID 1168). Also: test concentration not given here. Conditions: JC-1 mitochondrial fluorescence, higher = more signal, called active from +8 up or from −8 down.
Assay [18] can be described thus: JC-1 mitochondrial signal, unstimulated myeloma cells – cell-based, JC-1 fluorescence, RPMI8226, 24 h, 100 nL compound, profiling panel (AID 1169). Also: test concentration not given here. Conditions: JC-1 mitochondrial potential fluorescence, higher = more signal.
Assay [19] can be described thus: JC-1 mitochondrial signal, unstimulated MM1S myeloma – cell-based, JC-1 fluorescence, 24 h, 100 nL compound, profiling panel (AID 1170). Also: test concentration not given here. Particulars: MM1S mitochondrial potential, higher = more signal.
Assay [20] is described as follows: resazurin metabolic signal in A549 cells – cell-based, resazurin fluorescence, 24 h, PK04 Diversity Set, profiling panel (AID 1171). Also: test concentration not given here. Particulars: A549 viability, higher = more signal, called active from +8 up or from −8 down.

Calls of active or inactive are those of the source.

NADPH oxidase 2 (Homo sapiens), sequence (P04839 whole entry, looked up): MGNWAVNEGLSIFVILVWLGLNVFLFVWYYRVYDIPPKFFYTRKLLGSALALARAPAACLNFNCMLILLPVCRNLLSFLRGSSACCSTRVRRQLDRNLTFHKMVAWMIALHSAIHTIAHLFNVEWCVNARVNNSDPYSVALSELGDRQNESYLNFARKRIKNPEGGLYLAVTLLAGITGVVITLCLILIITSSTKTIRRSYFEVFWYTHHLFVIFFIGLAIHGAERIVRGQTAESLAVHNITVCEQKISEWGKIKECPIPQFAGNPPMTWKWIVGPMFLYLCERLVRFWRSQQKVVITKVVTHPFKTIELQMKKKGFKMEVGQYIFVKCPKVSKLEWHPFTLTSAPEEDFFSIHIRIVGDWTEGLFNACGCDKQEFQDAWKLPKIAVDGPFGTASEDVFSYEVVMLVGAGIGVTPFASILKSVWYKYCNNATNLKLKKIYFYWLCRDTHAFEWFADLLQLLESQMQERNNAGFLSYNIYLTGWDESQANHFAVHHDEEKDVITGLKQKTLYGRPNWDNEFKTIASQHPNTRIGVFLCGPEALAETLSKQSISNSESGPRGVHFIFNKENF
NADPH oxidase 4 (Homo sapiens), sequence (Q9NPH5 whole entry, looked up): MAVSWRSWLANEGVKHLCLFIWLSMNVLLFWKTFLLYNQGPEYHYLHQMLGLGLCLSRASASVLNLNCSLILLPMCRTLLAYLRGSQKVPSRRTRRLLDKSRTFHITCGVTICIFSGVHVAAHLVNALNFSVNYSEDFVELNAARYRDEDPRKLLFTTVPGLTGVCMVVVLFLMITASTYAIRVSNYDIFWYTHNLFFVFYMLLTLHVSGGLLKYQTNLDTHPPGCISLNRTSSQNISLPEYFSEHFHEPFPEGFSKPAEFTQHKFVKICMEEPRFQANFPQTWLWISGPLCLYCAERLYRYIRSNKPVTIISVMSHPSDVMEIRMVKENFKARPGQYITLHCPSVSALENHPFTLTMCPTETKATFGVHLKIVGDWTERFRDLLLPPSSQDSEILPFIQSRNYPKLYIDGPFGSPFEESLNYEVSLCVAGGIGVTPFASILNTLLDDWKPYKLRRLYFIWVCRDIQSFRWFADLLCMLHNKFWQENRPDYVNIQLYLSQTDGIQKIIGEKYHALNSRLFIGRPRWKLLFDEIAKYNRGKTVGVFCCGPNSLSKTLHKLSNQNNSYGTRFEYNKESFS

With `CCOC(=O)C1=C[C@@H](c2ccccc2)N(S(=O)(=O)c2ccc(C)cc2)[C@H]1c1ccc(OC)cc1`, the z-score in assay [1] is -1.11 (inactive); in assay [3], 1.18 (inactive); in assay [4], 1.07 (inactive); in assay [5], 0.106 (inactive); in assay [6], 0.512 (inactive); in assay [7] it was -0.887. Further, the z-score was 0.156 (inactive) in [8]; 1.02 (inactive) in assay [9]; -0.348 in assay [10]; -0.841 in [11]; -0.0112 in assay [12]; -0.157 in assay [13]. The z-score in assay [14] was -0.62; in assay [15], -0.926; in assay [16], 1.03; in assay [17], -0.708 (inactive); in [18] it was 0.692; in assay [19], -0.441. Besides, in [20], the z-score was 1.63 (inactive). Moreover, the composite z-score in [2] amounted to 1.02.

On to `COc1cccc(C)c1NC(=O)O[C@H]1[C@H](OC(=O)Nc2ccccc2-c2ccccc2)[C@H](OC(=O)Nc2ccccc2-c2ccccc2)[C@@H](OC)O[C@@H]1CO`, for which the z-score was -0.0771 (inactive) in assay [1]; 1.57 (inactive) in assay [3]; 0.557 (inactive) in [4]; -0.299 (inactive) in assay [5]; 0.742 (inactive) in [6]; -0.319 in assay [7]. The z-score in [8] is 0.224 (inactive); in [9], -0.572 (inactive); in [10], -0.507; in assay [11], -0.889; in assay [12], 0.328; in assay [13], 0.56. Also, the z-score was -0.632 in assay [14]; -2.77 in assay [15]; -0.214 in [16]; 1.33 (inactive) in assay [17]; 0.198 in assay [18]; 0.143 in assay [19]. Also, in [20], the z-score was -1.11 (inactive). This compound showed a composite z-score in assay [2] of -0.017.

For `CC(C)N1C(=O)c2ccccc2[C@@H](C(=O)NCCN2CCOCC2)[C@@H]1c1ccc(CO)cc1`, the z-score in [1] was -0.675 (inactive); in [3] it was 2.01 (inactive); in [4] it was -0.151 (inactive); in assay [5], 1.24 (inactive); in [6] it was 0.255 (inactive); in assay [7] it was -0.468. Also, the z-score in assay [8] is 1.59 (inactive); in assay [9], 0.675 (inactive); in assay [10] it was 0.474; in assay [11], 0.281; in assay [12], -0.973; in assay [13], 0.135. Further, the z-score was -0.551 in assay [14]; 0.165 in [15]; -0.247 in assay [16]; -1.26 (inactive) in [17]; 0.772 in [18]; 0.113 in assay [19]. Moreover, in assay [20], the z-score was 0.175 (inactive). This compound also showed a composite z-score in [2] of -0.0908.

On to `O=C1[C@H]2C=C(I)[C@H](C[C@@H]2OCCOCCO)[C@@]12CO2`, for which the z-score in [1] is -0.878 (inactive); in assay [3], -0.0899 (inactive); in assay [4], -0.122 (inactive); in assay [5] it was -0.321 (inactive); in [6], -0.235 (inactive); in [7], 0.0332. Moreover, the z-score in assay [8] is 0.578 (inactive); in [9] it was 0.373 (inactive); in assay [10] it was -0.151; in assay [11], -0.461; in assay [12], -1.03; in assay [13], -0.773. The z-score in assay [14] was -0.582; in [15], -0.537; in assay [16], -1.77; in assay [17] it was -0.473 (inactive); in [18], -0.196; in [19], -0.807. In assay [20], the z-score is 0.323 (inactive). The compound also displayed a composite z-score in assay [2] of -0.371.
